Laboratory results published in PubChem BioAssay (Tox21).
Results filed as inconclusive are left out. A number with no mark means an inactive call. The source made the active and inactive calls. Calls follow the shape of the dose curve; as a rule, active = well fitted activation curve with a large enough effect in the signal ratio in the repeat runs (not every such curve was filed as active); inconclusive = weak or mixed curves; inactive = flat fitted curve, though single readings scatter; the % refers to the signal ratio.

Assay: qHTS assay to identify small molecule agonists of H2AX (AID 1224845)
Settings: CHO-K1 phospho-H2AX Ser139 HTRF, 3 h; series mostly up to 154 µM; activation (H2AX phosphorylation): at the top concentration
Excerpt: National Center for Advancing Translational Sciences [NCATS]
NIH Chemical Genomics Center [NCGC]
U.S. Environmental Protection Agency [EPA]
National Institutes of Environmental Health Sciences [NIEHS]
National Toxicology Program [NTP]
U.S. Food and Drug Administration [FDA]
HTRF phospho-H2AX (Ser139) assay (Cisbio Bioassays, US) enables the quantitative detection of the histone variant H2AX when phosphorylated on serine 139. When double-stranded DNA breaks, either by ionizing radiation or endogenous physiological processes, H2AX becomes phosphorylated at Ser139. This phospho-Ser139 serves as a sensitive biomarker for the detection of such breaks, localizing the site of DNA repair. So, HTRF phospho-H2AX Ser139 is a pertinent assay to study genome stability, the cell cycle, DNA repair, and it serves as a biomarker for cancer, and to understand aging. Wild type CHO-K1 cells were used to identify the inducers of Phospho-H2AX Ser 139 from the Tox21 10K compound collections.
Tox21 Assay Protocol Summary:
The CHO-K1 cells suspended in culture medium containing 10% FBS were dispensed at 1000 cells/ 3 ul/well in 1536-well white wall/solid bottom plates (Greiner Bio-One North America, NC) using a Multidrop Combi (Thermo Fisher Scientific Inc., Waltham, MA). After the assay plates were incubated at 37C overnight, 23 nl of compounds at 15 concentrations (from 5-48 columns) or positive control (from 1 to 4 columns) were transferred to the assay plates using a Pintool station (Wako, San Diego, CA) into each well resulting in a final DMSO concentration of 0.76%. After 3hr incubation at 37C, 1 uL/well Supplemented Lysis buffer (diluted 100 fold blocking reagent in lysis buffer) (HTRF Phospho-H2A.X (S139) Assay kit from Cisbio US Inc., Bedford, MA) was added using a Flying Reagent Dispenser (FRD) (Aurora Discovery, CA). After 10sec spin at 1000 rpm in a plate centrifuge, the assay plates were incubated at room temperature for 30 min. Then followed by the addition of 1 uL/well detection buffer (containing a mixture of two antibodies, one labeled with cryptate, Anti pH2AX (S139)-K and another labeled with d2, Anti H2AX-d2) using FRD. After incubation at room temperature for 24 hr, the time resolved fluorescence at excitation 320 nm and emissions at 665 nm and 620 nm was measured using an Envision plate reader (PerkinElmer, Waltham, MA).
% is scaled to controls: 0 for no effect and ±100 for the full control effect; potency is read from the fitted curve at half-maximal effect.

First: Oc1ccccc1Br
Second: N#Cc1ccccc1N
The “activation (H2AX phosphorylation)” value of the first is lower: -2.34% for the first, -2.02% for the second.

First: Cc1cc(C(C)(C)c2cc(C)c(O)c(C)c2)cc(C)c1O
Second: Cc1cc(C)c(C2=C(OC(=O)CC(C)(C)C)C3(CCCC3)OC2=O)c(C)c1
The “activation (H2AX phosphorylation)” value of the first is lower: 0.0276% for the first, 0.0428% for the second.

First: Clc1ccc(-c2ccccc2)cc1
Second: CC(C)[C@H](C(=O)O[C@H](C#N)c1cccc(Oc2ccccc2)c1)c1ccc(Cl)cc1
The “activation (H2AX phosphorylation)” value of the first is higher: -1.25% for the first, -5.87% for the second.

Going from `CC(C)C(=O)Cl` to `Cc1ccc(C(=O)Cl)cc1`, the “activation (H2AX phosphorylation)” value rises from -0.702% to 0.587%.

First: CCc1nn(C)c(C(=O)NCc2ccc(C(C)(C)C)cc2)c1Cl
Second: CC(C)(C)C(O)/C(=C\c1ccc(Cl)cc1Cl)n1cncn1 (stereo not given)
The “activation (H2AX phosphorylation)” value of the first is higher: 6.44% for the first, -4.83% for the second.

Compared with `BrCBr`, `CCN` is lower in “activation (H2AX phosphorylation)” value: 0.438% for the first, -2.87% for the second.

Compared with `CC(C)N1C(=O)N(c2ccccc2)CSC1=NC(C)(C)C`, `CCc1ccccc1C` is lower in “activation (H2AX phosphorylation)” value: -2.13% for the first, -5.29% for the second.

Going from `CC(C)CCCCCCCOP(=O)(Oc1ccccc1)Oc1ccccc1` to `Cc1ccc(OP(=O)(Oc2ccccc2)Oc2ccccc2)cc1`, the “activation (H2AX phosphorylation)” value falls from -2.46% to -5.23%.

Going from `N#C/C=C/C#N` to `N#C/C=C/c1ccccc1`, the “activation (H2AX phosphorylation)” value falls from 5.08% to -0.171%.

First: Cc1cccc(OP(=O)(Oc2cccc(C)c2)Oc2cccc(C)c2)c1
Second: Cc1cc(N=Nc2ccccc2C)ccc1N
The “activation (H2AX phosphorylation)” value of the first is higher: -0.919% for the first, -2.35% for the second.

Compared with `CC(=O)OC1(c2ccccc2)CCN(CCc2ccccc2)CC1`, `Cc1ccc(CCl)cc1` is lower in “activation (H2AX phosphorylation)” value: 1.4% for the first, -2.57% for the second.

Compared with `CCOC(=O)CC(=O)CCl`, `CCCSP(=O)(OCC)SCCC` is lower in “activation (H2AX phosphorylation)” value: 3.34% for the first, 0.513% for the second.

Going from `N#CCc1ccc(Cl)cc1` to `COc1ccc(OC)c(CC(C)N)c1` (stereo not given), the “activation (H2AX phosphorylation)” value falls from -0.725% to -5.51%.

Going from `CN(C)[C@@H]1C(=O)C(C(N)=O)=C(O)[C@@]2(O)C(=O)C3=C(O)c4c(O)ccc(Cl)c4[C@@](C)(O)[C@H]3C[C@@H]12` to `CCS(=O)(=O)c1cccnc1S(=O)(=O)NC(=O)Nc1nc(OC)cc(OC)n1`, the “activation (H2AX phosphorylation)” value falls from 0.656% to -3.89%.

Going from `Cn1[nH]nnc1=S` to `CC(C)CCCCCOC(=O)c1ccccc1C(=O)OCCCCCC(C)C`, the “activation (H2AX phosphorylation)” value falls from -0.464% to -3.29%.

Going from `ClC1=C(Cl)[C@]2(Cl)[C@@H]3[C@@H](Cl)[C@@H](Cl)C[C@@H]3[C@@]1(Cl)C2(Cl)Cl` to `CCCCCCCCCCCCBr`, the “activation (H2AX phosphorylation)” value rises from -4.64% to -1.67%.

For `CCCCCCCCCCCCCCCC[N+](C)(C)C`, the Potency was “inactive”.
For `CC(=O)[O-].CC(=O)[O-].O.O.[Cd+2]`, the Potency was 62.7 µM (active).
With `CCCCCCCCc1ccc(O)cc1` the Potency was 36 µM (active).
With `Clc1ccc(C(c2ccc(Cl)cc2)C(Cl)(Cl)Cl)cc1` the Potency was 0.161 µM (active).
For `O=C(CCl)Nc1ccccc1`, the Potency was 80 µM (active).
For `CCC[CH2][Sn]([CH2]CCC)([CH2]CCC)[O]C(=O)c1ccccc1`, the Potency was 0.505 µM (active).

Compared with `Clc1ccc(COC(Cn2ccnc2)c2ccc(Cl)cc2Cl)cc1` (stereo not given), `CCSC(C)CC1CC(=O)C(/C(CC)=N/OC/C=C/Cl)=C(O)C1` (stereo not given) is higher in “activation (H2AX phosphorylation)” value: 0.327% [at 70.9 µM] for the first, 0.495% [at 70.9 µM] for the second.
